Of roughly 7,900 targets only a part is listed; those with a hit were picked by preference. About 0.6% of all pairs of compound and target were hits. Values without a mark were called inactive.

Chain of UniProt Q96LT7 (Q96LT7 whole entry, looked up): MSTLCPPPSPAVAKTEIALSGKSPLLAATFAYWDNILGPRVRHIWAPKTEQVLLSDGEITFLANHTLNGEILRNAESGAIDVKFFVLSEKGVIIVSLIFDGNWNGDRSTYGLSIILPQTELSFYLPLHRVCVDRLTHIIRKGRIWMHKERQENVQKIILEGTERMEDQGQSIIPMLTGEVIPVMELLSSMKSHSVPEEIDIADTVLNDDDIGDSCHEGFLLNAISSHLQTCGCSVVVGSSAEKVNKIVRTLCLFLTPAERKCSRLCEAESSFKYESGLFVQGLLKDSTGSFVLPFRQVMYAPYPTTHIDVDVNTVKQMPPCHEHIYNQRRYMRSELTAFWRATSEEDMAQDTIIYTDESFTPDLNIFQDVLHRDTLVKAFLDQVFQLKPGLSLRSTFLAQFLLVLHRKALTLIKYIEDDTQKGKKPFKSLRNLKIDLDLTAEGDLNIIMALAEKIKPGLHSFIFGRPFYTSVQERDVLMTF
Chain of UniProt P68400 (P68400 whole entry, looked up): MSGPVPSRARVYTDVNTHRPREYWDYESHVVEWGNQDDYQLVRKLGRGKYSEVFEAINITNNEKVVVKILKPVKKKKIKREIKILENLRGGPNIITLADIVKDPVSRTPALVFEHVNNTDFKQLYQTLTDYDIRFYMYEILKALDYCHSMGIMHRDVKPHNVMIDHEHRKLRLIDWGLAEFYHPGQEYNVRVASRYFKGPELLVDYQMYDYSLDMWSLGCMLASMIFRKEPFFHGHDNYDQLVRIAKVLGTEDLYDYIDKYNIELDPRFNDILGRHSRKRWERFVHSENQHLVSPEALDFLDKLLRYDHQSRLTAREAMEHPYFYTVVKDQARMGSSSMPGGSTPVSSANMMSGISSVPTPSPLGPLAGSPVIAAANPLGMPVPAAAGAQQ
Chain of UniProt Q96RR4 (Q96RR4 whole entry, looked up): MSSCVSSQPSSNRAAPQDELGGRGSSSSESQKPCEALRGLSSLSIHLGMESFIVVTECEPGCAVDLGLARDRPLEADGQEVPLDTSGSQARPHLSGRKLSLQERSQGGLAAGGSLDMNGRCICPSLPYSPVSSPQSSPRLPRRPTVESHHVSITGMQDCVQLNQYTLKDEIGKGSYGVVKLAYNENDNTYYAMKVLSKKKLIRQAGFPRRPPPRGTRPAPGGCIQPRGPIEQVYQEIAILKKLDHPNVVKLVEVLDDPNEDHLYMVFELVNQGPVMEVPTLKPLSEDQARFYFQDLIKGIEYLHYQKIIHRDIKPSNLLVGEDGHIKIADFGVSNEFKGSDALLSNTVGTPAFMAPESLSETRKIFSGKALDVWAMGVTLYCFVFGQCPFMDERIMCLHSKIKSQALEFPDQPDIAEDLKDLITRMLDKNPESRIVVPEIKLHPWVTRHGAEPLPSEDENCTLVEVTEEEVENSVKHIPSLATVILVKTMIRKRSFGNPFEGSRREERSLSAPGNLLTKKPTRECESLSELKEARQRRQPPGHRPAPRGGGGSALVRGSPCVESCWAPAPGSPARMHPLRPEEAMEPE
Chain of UniProt Q5VT25 (Q5VT25 whole entry, looked up): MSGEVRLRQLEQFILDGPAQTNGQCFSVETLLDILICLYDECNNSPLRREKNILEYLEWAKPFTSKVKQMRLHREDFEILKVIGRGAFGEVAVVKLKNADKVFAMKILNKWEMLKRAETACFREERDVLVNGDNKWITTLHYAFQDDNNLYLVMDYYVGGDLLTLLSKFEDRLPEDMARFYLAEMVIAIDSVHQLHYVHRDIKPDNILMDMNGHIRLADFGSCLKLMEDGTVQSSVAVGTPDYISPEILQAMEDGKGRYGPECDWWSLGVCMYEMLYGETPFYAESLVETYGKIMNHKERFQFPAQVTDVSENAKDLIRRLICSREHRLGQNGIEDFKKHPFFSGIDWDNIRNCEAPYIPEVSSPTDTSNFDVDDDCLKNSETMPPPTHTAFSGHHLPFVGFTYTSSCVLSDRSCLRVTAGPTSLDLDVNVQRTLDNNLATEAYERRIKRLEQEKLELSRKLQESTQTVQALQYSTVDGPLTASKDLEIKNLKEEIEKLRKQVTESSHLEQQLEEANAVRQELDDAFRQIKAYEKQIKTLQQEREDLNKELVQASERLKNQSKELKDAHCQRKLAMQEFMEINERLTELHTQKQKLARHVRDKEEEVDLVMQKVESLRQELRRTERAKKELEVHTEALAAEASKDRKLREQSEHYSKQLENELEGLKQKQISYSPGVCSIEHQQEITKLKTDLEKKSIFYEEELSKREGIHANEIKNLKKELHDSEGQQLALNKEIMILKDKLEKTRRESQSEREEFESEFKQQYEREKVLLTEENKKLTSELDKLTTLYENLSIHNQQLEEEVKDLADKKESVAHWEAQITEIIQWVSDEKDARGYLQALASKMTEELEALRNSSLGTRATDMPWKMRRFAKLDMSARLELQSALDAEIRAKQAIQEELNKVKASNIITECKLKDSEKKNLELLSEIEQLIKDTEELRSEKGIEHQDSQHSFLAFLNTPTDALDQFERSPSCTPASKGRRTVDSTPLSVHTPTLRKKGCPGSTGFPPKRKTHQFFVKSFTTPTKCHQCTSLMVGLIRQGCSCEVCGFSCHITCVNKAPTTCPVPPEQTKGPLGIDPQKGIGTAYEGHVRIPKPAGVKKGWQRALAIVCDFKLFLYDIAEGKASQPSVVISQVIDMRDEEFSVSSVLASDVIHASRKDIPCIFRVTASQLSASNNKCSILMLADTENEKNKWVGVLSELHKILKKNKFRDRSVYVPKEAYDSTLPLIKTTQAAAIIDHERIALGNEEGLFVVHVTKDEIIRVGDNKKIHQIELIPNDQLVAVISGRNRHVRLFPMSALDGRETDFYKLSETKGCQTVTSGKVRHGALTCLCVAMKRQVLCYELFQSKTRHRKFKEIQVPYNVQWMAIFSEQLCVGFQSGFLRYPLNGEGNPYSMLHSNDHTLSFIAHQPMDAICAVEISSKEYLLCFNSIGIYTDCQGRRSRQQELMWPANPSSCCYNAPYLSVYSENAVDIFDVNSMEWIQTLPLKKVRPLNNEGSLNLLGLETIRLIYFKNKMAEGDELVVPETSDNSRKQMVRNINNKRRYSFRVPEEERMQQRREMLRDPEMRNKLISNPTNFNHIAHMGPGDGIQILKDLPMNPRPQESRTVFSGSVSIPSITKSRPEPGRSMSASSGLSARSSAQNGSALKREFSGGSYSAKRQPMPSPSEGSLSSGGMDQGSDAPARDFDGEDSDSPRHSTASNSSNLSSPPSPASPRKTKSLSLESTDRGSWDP
Chain of UniProt O75909 (O75909 whole entry, looked up): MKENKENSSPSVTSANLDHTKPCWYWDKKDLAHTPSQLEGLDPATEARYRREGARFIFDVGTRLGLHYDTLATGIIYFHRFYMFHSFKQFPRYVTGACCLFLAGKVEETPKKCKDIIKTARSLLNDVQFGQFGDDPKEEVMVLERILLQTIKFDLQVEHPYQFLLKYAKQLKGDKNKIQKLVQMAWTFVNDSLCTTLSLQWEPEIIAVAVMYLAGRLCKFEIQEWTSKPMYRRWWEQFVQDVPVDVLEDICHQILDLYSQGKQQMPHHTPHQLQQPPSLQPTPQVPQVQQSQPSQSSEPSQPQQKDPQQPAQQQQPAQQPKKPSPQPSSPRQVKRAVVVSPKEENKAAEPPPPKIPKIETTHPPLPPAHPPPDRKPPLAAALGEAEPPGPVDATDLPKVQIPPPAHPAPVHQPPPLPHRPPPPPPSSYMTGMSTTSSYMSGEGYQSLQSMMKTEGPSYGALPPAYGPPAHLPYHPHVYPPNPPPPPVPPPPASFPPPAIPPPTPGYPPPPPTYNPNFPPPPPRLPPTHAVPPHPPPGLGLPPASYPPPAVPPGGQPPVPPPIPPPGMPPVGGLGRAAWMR
Chain of UniProt P21964 (P21964 whole entry, looked up): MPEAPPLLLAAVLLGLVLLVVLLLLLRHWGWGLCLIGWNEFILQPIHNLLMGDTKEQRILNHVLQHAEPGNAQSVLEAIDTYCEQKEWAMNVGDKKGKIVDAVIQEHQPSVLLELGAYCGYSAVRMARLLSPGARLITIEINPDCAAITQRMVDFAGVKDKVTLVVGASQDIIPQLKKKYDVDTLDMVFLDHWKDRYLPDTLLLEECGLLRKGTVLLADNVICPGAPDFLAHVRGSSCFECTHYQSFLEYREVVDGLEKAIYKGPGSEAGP
Chain of UniProt Q9Y3X0 (Q9Y3X0 whole entry, looked up): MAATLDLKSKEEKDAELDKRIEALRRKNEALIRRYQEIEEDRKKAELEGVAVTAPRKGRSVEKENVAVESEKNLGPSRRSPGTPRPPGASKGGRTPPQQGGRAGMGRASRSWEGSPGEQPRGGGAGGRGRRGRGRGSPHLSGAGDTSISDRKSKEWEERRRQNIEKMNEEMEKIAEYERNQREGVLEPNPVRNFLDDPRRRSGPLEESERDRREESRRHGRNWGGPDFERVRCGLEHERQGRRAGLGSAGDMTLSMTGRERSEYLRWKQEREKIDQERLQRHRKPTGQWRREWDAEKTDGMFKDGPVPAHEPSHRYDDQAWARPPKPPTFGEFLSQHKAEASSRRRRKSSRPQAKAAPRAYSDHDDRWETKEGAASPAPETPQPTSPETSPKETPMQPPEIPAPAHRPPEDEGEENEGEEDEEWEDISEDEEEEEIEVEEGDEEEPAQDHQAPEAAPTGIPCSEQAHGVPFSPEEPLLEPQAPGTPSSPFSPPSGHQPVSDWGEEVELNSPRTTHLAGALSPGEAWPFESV
Chain of UniProt P14635 (P14635 whole entry, looked up): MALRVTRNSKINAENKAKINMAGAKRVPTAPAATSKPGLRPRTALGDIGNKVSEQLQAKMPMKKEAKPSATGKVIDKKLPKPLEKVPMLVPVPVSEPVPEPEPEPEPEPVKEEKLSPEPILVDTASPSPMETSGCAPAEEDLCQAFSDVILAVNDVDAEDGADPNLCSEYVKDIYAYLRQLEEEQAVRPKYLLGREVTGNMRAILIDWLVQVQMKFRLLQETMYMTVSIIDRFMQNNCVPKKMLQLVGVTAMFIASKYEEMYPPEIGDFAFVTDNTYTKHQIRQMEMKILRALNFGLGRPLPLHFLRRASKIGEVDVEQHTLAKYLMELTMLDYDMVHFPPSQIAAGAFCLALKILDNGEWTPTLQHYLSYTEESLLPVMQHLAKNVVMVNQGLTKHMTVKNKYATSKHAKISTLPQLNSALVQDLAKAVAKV

Compound in one assay: CS(=O)(=O)N1CCN(Cc2cc3nc(-c4cccc5[nH]ncc45)nc(N4CCOCC4)c3s2)CC1 [pictilisib]
Put plainly: log2 fold change, soluble protein after heating vs DMSO (PISA); higher = thermal stabilisation; K562 cells, 10 uM, 30 min; active = over 0.2 and 3.5 SD of the protein, either way, in both replicates (recomputed). The essentials: (§1)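 K562 cells at 2×10^6 cells/mL were treated for 30 min with 10 μM compound, and aliquots were heated for 3 min over 48°C-58°C before pooling. Extraction used PBS with 0.5% NP-40 at 4°C, and soluble protein was the supernatant after 21,000xg for 90 min, measured by TMTpro 16plex LC-MS/MS with channel sums equalised. Thermal stability values, relative to control samples and from duplicates, are log2 fold changes.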
As for CALCOCO2 isoform 4 (UniProt Q13137), the log2 fold change was 0.031.

With CASP10 isoform 4 (UniProt Q92851), the log2 fold change is 0.079.

As to C9orf72 (UniProt Q96LT7), the log2 fold change is -0.015.

As for CSNK2A1 (UniProt P68400), the log2 fold change was 0.102.

Consider CCNB1 (UniProt P14635), for which the log2 fold change was 0.002.

As for CHCHD1 (UniProt Q96BP2), the log2 fold change was -0.193.

Consider CERT isoform 3 (UniProt Q9Y5P4), for which the log2 fold change is 0.186.

CCDC9 (UniProt Q9Y3X0): the log2 fold change is -0.015.

In the case of CAMKK2 (UniProt Q96RR4), the log2 fold change was 0.035.

On to COMT (UniProt P21964), for which the log2 fold change is 0.136.

Turning to CCNK isoform 4 (UniProt O75909), the log2 fold change is -0.033.

Regarding CDC42BPA isoform 6 (UniProt Q5VT25), the log2 fold change was 0.118.

With C9orf64 (UniProt Q5T6V5), the log2 fold change is -0.055.

Compound in a further assay: CS(=O)(=O)c1ccc(-c2cnc(N)c(C(=O)Nc3ccccc3)n2)cc1
Described as above. The essentials: as §1
For CHP1 (UniProt Q99653), the log2 fold change is 0.025.

Take CES2 isoform 4 (UniProt O00748): the log2 fold change is 0.162.

As for CPT2 (UniProt P23786), the log2 fold change was 0.701 (active).

Turning to CNN2 (UniProt Q99439), the log2 fold change was -0.003.

For CBX5 (UniProt P45973), the log2 fold change is 0.012.

For the target CNOT4 isoform 6 (UniProt O95628), the log2 fold change is 0.007.

On to CD55 isoform 7 (UniProt P08174), for which the log2 fold change was -0.023.

In the case of CPT1A (UniProt P50416), the log2 fold change is 0.043.

As for CD81 (UniProt P60033), the log2 fold change is -0.03.

Regarding CRK (UniProt P46108), the log2 fold change was 0.043.

Turning to CSK (UniProt P41240), the log2 fold change was 0.082.

On to CELF2 isoform 3 (UniProt O95319), for which the log2 fold change is -0.107.

CDK5RAP3 isoform 4 (UniProt Q96JB5): the log2 fold change is -0.017.

For the target CSNK2A2 (UniProt P19784), the log2 fold change was 0.068.

Regarding CCZ1 (UniProt P86791), the log2 fold change was 0.022.

For CBR1 (UniProt P16152), the log2 fold change was 0.006.

Take CHAMP1 (UniProt Q96JM3): the log2 fold change was 0.02.

With CHMP4C (UniProt Q96CF2), the log2 fold change is -0.044.

As for CBS (UniProt P35520), the log2 fold change was -0.024.

Turning to COX15 (UniProt Q7KZN9), the log2 fold change is -0.008.

In the case of CDAN1 (UniProt Q8IWY9), the log2 fold change is 0.058.

As for CDC26 (UniProt Q8NHZ8), the log2 fold change is 0.036.

As for COPS3 (UniProt Q9UNS2), the log2 fold change is 0.018.

On to CALCOCO2 isoform 4 (UniProt Q13137), for which the log2 fold change was 0.026.

In the case of CASP10 isoform 4 (UniProt Q92851), the log2 fold change was 0.006.

With C9orf72 (UniProt Q96LT7), the log2 fold change is 0.058.

For the target CSNK2A1 (UniProt P68400), the log2 fold change is 0.055.

As to CCNB1 (UniProt P14635), the log2 fold change is -0.002.

Turning to CHCHD1 (UniProt Q96BP2), the log2 fold change is -0.115.

CERT isoform 3 (UniProt Q9Y5P4): the log2 fold change is 0.015.

Take CCDC9 (UniProt Q9Y3X0): the log2 fold change is -0.046.

CAMKK2 (UniProt Q96RR4): the log2 fold change was 0.

Take COMT (UniProt P21964): the log2 fold change was 0.04.

On to CCNK isoform 4 (UniProt O75909), for which the log2 fold change was -0.014.

With CDC42BPA isoform 6 (UniProt Q5VT25), the log2 fold change was 0.03.

Consider C9orf64 (UniProt Q5T6V5), for which the log2 fold change is 0.049.

The values above are taken from the supplement of paper PMC10849652.
